Compound activity (PubChem)
NLRP3 yeast inh: NALP3 inhibition in yeast | Yeast reconstituted NLRP3/ASC/caspase-1, beta-gal luminescence, 24 h | inhibition, % at 10 µM | hit rate 0.39% among 330,000;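 active = inhibition of 50% or more; inactive = inhibition below 50%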;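 also: plate controls were induced DMSO wells for no effect and uninduced yeast grown without galactose for full effect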
tim23-1 inh: growth inhibitors of tim23-1 mutant yeast | S. cerevisiae tim23-1 growth, BacTiter-Glo luminescence, 24 h | inhibition, % at 20 µM | hit rate 1.3% among 330,000 | AID 463212;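 active = growth inhibition of the mutant yeast at or above 50%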;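 also: temperature-sensitive mutant grown at 25 °C; plate controls were DMSO-treated mutant yeast for no effect and medium wells lacking yeast for full effect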
tim10-1 inh: inhibits growth of tim10-1 mutant yeast. S. cerevisiae tim10-1 ts strain growth, BacTiter-Glo, 24 h. inhibition, % at 20 µM. hit rate 2.2% among 330,000. AID 463190;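 active = inhibition of at least 40%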;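 also: mutant grown at 25 °C; 0% = DMSO wells with yeast and 100% = wells holding no yeast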
V-ATPase pH: regulators of yeast V-ATPase proton transport | S. cerevisiae, pHLuorin cytosolic pH fluorescence | response, % at 10 µM | hit rate 0.37% among 350,000 | AID 504577; in the data active = response mostly above about 7.3%, no sharp cut-off; inactive = mostly below about 5.4%; also: actives read high
NALP1 yeast inh: NALP1 inhibition | hit rate 0.61% among 280,000 | AID 2071 | S. cerevisiae NALP1/ASC/caspase-1 growth, X-gal OD620, 72 h | inhibition, % at 10 µM; in the data active = inhibition mostly above about 24%, no sharp cut-off; inactive = mostly below about 32%
TIM10 inh: inhibits growth of TIM10 yeast strain. S. cerevisiae TIM10 strain growth, BacTiter-Glo luminescence, 24 h. inhibition, % at 10 µM. hit rate 1.4% among 330,000. AID 463195;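 active = inhibition of 40% or more at the single tested concentration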;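 also: wild-type TIM10 isogenic control strain grown at permissive 25 °C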
tim10-1 conf: confirmation of tim10-1 mutant yeast growth inhibitors; shares compounds with tim10-1 inh; S. cerevisiae tim10-1 ts strain growth, BacTiter-Glo, 24 h; inhibition, % at 20 µM; hit rate 56% among 7,400; AID 463213;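 active = inhibition of yeast growth at or above a set limit in either of two repeat tests at 20 µM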;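 also: tim10-1 mutant grown at permissive 25 °C to find synthetic lethal compounds; 0% = DMSO yeast wells and 100% = medium wells without yeast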
* = called active by the depositor; / = not tested or not shown. Only some compounds are listed: those with a hit (about 4.2% of all), similar ones and a draw of the others.

SMILES	NLRP3 yeast inh	tim23-1 inh	tim10-1 inh	V-ATPase pH	NALP1 yeast inh	TIM10 inh	tim10-1 conf
Cc1noc(C)c1C(=O)OC(C)C(=O)N(C)c1ccccc1 (centres undefined)	17.3	13.6	4.0	-1.9	/	-7.1	/
FC(F)(F)c1ccc(N2CCOCC2)c(Nc2nc3ccccc3n3cnnc23)c1	-17.8	-51.1	53.8*	-0.5	22.0	19.8	58.7*
Nc1nc(Nc2ccccc2)nc2ccccc12	25.2	12.9	41.7*	-1.4	19.6	28.0	38.3*
CSc1ccccc1OCc1cc(C(=O)N2CCC(Oc3cccnc3)CC2)no1	17.2	39.4	43.3*	5.6	9.3	39.8	36.9*
Fc1ccc(CN2CCN(C(=S)NCCc3ccccc3)CC2)c(Cl)c1	13.9	37.0	8.2	-0.7	-0.6	19.8	/
O=C(O)CCC(=O)Nc1cccc2cccnc12	8.9	-2.3	72.4*	-1.3	-4.9	12.6	1.0
CCCCCCCCO	-3.8	-4.8	-13.1	1.0	/	1.2	/
COCCN1C(=O)c2ccccc2C(C(=O)NCc2ccco2)C1c1c[nH]c2ccccc12 (centres undefined)	1.9	2.9	-3.7	1.5	-15.1	-1.6	/
CCNC(=O)O/N=C1\CCCCC1c1ccc([N+](=O)[O-])cc1[N+](=O)[O-] (centres undefined)	19.4	18.2	24.8	-1.6	11.2	10.8	/
CSc1nc(-c2ccccc2)cn1-c1ccc(NC(C)=O)cc1	17.4	35.7	45.8*	1.3	5.7	15.2	31.2*
CN(C1=C(N2CCOCC2)C(=O)c2ccccc2C1=O)c1ccccc1	33.6	42.1	44.9*	0.8	27.5	11.9	20.1
Cc1cc(-c2ccc(C)c(S(=O)(=O)NCC3CCN(Cc4ccc(F)cc4)CC3)c2)on1	15.3	-23.9	42.2*	-2.4	14.9	-10.5	-81.3
CC[n+]1ccccc1/C=C/c1ccc(N(C)C)cc1	/	/	/	3.2	11.1	/	/
CCc1cccc(C)c1NC(=S)NCCc1c(C)[nH]c2ccc(C)cc12	14.7	33.4	41.2*	-1.6	46.4	14.8	25.6
Cc1nc2sccn2c(=O)c1S(=O)(=O)N1CCN(c2ccc(F)cc2)CC1	-4.1	30.8	9.5	3.2	10.5	7.1	/
Cc1[nH]c2ccccc2c1C(O)CN1CCN(c2cccc(C(F)(F)F)c2)CC1 (centres undefined)	-6.0	-3.2	54.6*	4.2	8.7	25.8	48.3*
CN(C)CCCN(C(=O)c1ccc([N+](=O)[O-])s1)c1nc2cc3c(cc2s1)OCCO3	28.0	21.2	43.3*	-0.1	21.9	31.0	38.5*
CCc1ccccc1N(CC)C(=O)C1CCN(c2ncnc3c2nc2n3CCCCC2)CC1	12.0	33.1	41.6*	2.3	9.6	16.6	10.2
COc1ccc(C2CC(c3cccs3)=NN2C(=O)CSC2=NN3CCCC(=O)N=C3S2)cc1 (centres undefined)	2.8	42.6	41.4*	-2.7	28.0	23.8	22.9
O=C(/C=C/c1ccccn1)c1ccc(Br)cc1O	/	/	/	0.9	52.7	/	/
CCOc1ccc(-n2cc(-c3ccccc3)c3c(=O)[nH]cnc32)cc1	-66.1	38.0	54.5*	-1.0	-2.6	35.1	39.6*
Clc1ccc2[nH]c3c(N4CCC5(CC4)OCCO5)ncnc3c2c1	19.8	21.7	21.3	/	6.6	3.3	/
COc1cc(C)c(C)cc1S(=O)(=O)n1c(C)nc2ccccc21	25.0	21.4	1.0	5.0	19.8	5.4	/
CCOC(=O)Cc1csc(NC(=O)c2c(O)c3ccccc3n(C)c2=O)n1	/	/	/	/	5.7	/	/
O=C(COC(=O)CNC(=O)C1CCCCC1)Nc1ccc(Cl)cn1	0.2	0.1	17.4	-0.6	/	7.4	/
SMILES	NLRP3 yeast inh	tim23-1 inh	tim10-1 inh	V-ATPase pH	NALP1 yeast inh	TIM10 inh	tim10-1 conf
NC(=O)CSc1nc2sc3c(c2c2ncnn12)CCCC3	11.5	33.4	42.3*	1.2	4.4	26.5	34.2*
CC(C)(C)NC(=O)C1CCCN(S(=O)(=O)c2ccc(-n3cnnn3)cc2)C1 (centres undefined)	20.2	8.3	4.6	-1.5	9.1	-0.9	/
CN(C(=O)COC(=O)c1ccc2c(c1)OCO2)C1CCCCC1	11.5	37.6	5.8	-3.5	/	-6.7	/
Cc1ccc(S(=O)(=O)NNC(=O)c2ccncc2)cc1[N+](=O)[O-]	15.8	2.0	6.9	5.3	29.3	6.3	/
O=C(NC(=S)Nc1ccccc1O)c1ccc(Cl)cc1Cl	3.9	42.7	42.7*	-0.6	-12.2	12.0	26.8
N/C(=N\S(=O)(=O)c1cc(C(F)(F)F)cc(C(F)(F)F)c1)c1ccc(Cl)cc1	14.9	47.5	45.8*	1.1	-2.7	35.0	42.6*
COC(CN(C(=O)CCl)C(C(=O)NC1CCCCC1)c1ccccc1C)OC (centres undefined)	10.0	36.2	43.3*	7.8	21.9	39.0	32.1*
COc1ccc(-n2c(CNc3ccc(C)cc3)nnc2SCc2ccccc2)cc1	0.1	48.2	42.9*	-0.7	18.5	26.2	34.0*
CC(Sc1nnc(NC2CCCCC2)s1)C(=O)Nc1ccc2c(c1)C(=O)c1ccccc1C2=O (centres undefined)	24.2	23.0	41.9*	-3.8	33.1	17.2	18.9
O=c1oc2ccccc2cc1NCc1ccccc1O	-7.8	38.1	40.6*	0.1	15.3	10.8	7.2
S=C(NCCN1CCOCC1)Nc1cccc2ccccc12	8.5	14.9	9.5	0.2	24.8	1.8	/
O=C(O)/C(=C\c1ccc(-c2ccccc2[N+](=O)[O-])o1)c1ccccc1	25.5	13.6	40.2*	0.0	3.1	12.0	51.5*
C/C(=N\O)c1ccc2c3ccccc3n(C)c2c1	19.3	46.3	44.3*	3.8	-15.9	17.8	22.8
CCOC(=O)CSc1nnc(CNc2ccccc2Cl)n1-c1ccccc1	-20.5	23.8	45.2*	1.2	-3.7	2.8	19.8
COc1ccccc1C(=O)Nc1cc(Cl)ccc1O	44.4	-19.4	7.6	-1.9	21.7	0.4	/
Cc1cc(NC(=O)CSc2nnnn2-c2cc(Cl)ccc2C)no1	7.5	7.9	-5.6	-2.2	11.6	14.8	/
COc1ccc(-c2cc(-c3ccccc3)n3ncnc3n2)cc1	36.0	31.5	49.4*	2.2	10.0	30.9	22.0
COc1cc(NC(=O)c2ccccc2F)c(OC)cc1NC(=O)CN1CCOCC1	-4.3	29.6	43.0*	-2.6	9.4	13.8	25.2
